Source: PubChem BioAssay AID1159580 (chemical genetic matrix, 2015)
Out of some 5,500 compounds screened, about 2,000 (36%) were called active. Not shown: some 18% with an inconclusive outcome. No stated cut-off is given here; in the data, active means normalized growth mostly below about 0.91 (no sharp cut-off); inconclusive means no clear call, values can overlap the other calls; inactive means mostly above about 0.92. The list shows a part of the results.

Assay: chemical genetic growth profiling, strain panel (AID 1159580);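 further: tested at 20 µM; growth read once vehicle control cultures reached saturation at 30 °C; 1 = growth at the plate median or of vehicle wells; lower values mean less growth of the strain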
Settings: S. cerevisiae deletion strains, growth OD

Measured: normalized growth

CCNC(=O)[C@H]1O[C@@H](n2cnc3c(N)nc(NCCc4ccc(CCC(=O)O)cc4)nc32)C(O)[C@H]1O (some centres undefined)
inactive: locus YAL040C, strain CLN3, active compounds read low 0.963 | locus YCL061C, strain MRC1 (second series), active compounds read low 0.991 | locus YDR363W, strain ESC2, active compounds read low 0.972 | locus YER002W, strain NOP16, active compounds read low 0.995 | locus YGR078C, strain PAC10, active compounds read low 0.992 | locus YJR075W, strain HOC1, active compounds read low 0.999 | locus YMR307W, strain GAS1, active compounds read low 1 | locus YNL153C, strain GIM3, active compounds read low 1 | locus YNL175C, strain NOP13, active compounds read low 0.98 | locus YNL197C, strain WHI3, active compounds read low 0.981 | locus YNL224C, strain SQS1, active compounds read low 1.03 | locus YOR083W, strain WHI5 (second series), active compounds read low 0.978 | locus YPL055C, strain LGE1, active compounds read low 0.953 | locus YPL241C, strain CIN2, active compounds read low 0.976
